# According to publication PMC4336329 (PLoS ONE, 2015):
# Hit rate of the full screen: of about 310,000 compounds, about 14,000 (4.5%) showed an effect of 50% or more. Effects have a minus sign here. The sample as a whole holds a higher share of strong results than the screen did.
# Molecular target: human ether-à-go-go-related gene (hERG) potassium channel (human, UniProt Q12809)
# Test: primary screen, population patch clamp on CHO cells stably expressing hERG; higher = less effect of the substance
# Procedure: Briefly, Chinese hamster ovary (CHO) cells stably expressing the hERG channel were dislodged from tissue culture flasks and dispensed into PPC plates. […] During the recording, background leak currents were estimated by a 100 ms step to -80 mV from an initial holding potential of -70 mV and subtracted from the subsequent current measurement. The campaign was conducted in two phases using slight differences in recording protocol. In the first phase, the initial voltage pulse used a 100 ms step to -30 mV from a holding potential of -70 mV, a 2 s conditioning step to +25 mV, and a 2 s test step to -30 mV. During the second phase of the screen, the potential during the conditioning step was raised to +45 mV. In both phases of the campaign, a secondary voltage pulse was applied using the same parameters as the second phase initial pulse. The initial and secondary pulses were applied in the absence of compound, and upon application of 1 μM and 10 μM test concentrations. […]
# 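Note: peak tail current of the secondary pulse compared with the same well before compound.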
# Chain of human ether-à-go-go-related gene (hERG) potassium channel (Q12809 whole entry, looked up): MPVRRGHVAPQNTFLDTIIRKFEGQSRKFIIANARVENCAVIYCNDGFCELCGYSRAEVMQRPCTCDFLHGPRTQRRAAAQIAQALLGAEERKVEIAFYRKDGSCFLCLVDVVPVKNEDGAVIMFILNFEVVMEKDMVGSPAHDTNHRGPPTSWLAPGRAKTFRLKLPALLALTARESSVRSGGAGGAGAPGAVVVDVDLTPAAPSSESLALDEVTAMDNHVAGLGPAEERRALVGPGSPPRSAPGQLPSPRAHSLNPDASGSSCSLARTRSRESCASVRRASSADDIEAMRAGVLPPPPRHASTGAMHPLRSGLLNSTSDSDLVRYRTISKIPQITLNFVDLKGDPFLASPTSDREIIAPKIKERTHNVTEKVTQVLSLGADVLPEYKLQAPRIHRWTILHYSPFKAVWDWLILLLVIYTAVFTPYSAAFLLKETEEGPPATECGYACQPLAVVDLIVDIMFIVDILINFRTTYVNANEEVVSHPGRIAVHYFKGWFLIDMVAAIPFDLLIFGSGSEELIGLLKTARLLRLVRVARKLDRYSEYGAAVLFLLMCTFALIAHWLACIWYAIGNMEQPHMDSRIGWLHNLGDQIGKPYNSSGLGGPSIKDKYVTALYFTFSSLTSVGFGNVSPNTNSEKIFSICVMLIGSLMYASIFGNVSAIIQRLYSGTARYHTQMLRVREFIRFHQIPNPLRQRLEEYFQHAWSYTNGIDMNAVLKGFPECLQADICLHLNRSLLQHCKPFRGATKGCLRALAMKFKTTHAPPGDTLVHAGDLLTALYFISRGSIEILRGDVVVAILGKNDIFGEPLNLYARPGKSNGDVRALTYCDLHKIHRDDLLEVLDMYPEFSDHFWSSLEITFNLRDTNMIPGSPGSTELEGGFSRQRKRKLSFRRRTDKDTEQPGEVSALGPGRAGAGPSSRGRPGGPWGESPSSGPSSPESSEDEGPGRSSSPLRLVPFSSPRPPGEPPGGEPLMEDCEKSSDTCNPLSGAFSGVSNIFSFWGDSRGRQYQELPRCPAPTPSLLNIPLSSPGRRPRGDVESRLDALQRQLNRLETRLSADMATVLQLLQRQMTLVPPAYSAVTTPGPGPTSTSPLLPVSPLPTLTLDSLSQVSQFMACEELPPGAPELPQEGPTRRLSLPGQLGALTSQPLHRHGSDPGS
row,SMILES,"hERG current change (%, negative = inhibition) at 10uM"
1,CCN(CCCNC(=O)Cn1ncc2c([nH]c3ccc(C)cc32)c1=O)Cc1ccccc1,-58.5%
2,COc1ccc(CC2(CO)CCN(CC3=CC[C@H]4C[C@@H]3C4(C)C)CC2)cc1,-58.7%
3,CC(C)N1CCN(C(=O)c2ccc([N+](=O)[O-])cc2)CC1,-39.8%
4,COc1ccccc1C(=O)C1CCCN(C(=O)c2ccccc2Cl)C1 (centres unmarked),10.4%
5,Nc1ccccc1C(=O)N/N=C1/C2CN3CCN(C2)CC1(Cc1ccccc1)C3,-37.8%
6,NC(=S)NC1CC2CC1C1C=CCC21 (centres unmarked),6.66%
7,O=C(CNC(=O)/C(=C\c1ccc(Br)cc1)NC(=O)c1ccccc1)OCc1ccccc1,-59.9%
8,Cc1ccc(S(=O)(=O)N2CCN(c3cc4c(cc3[N+](=O)[O-])n(C)c(=O)n4C)CC2)cc1,-4.2%
9,COc1cc([N+](=O)[O-])ccc1NC(=O)NCC1CCN(Cc2ccc(Cl)cc2)CC1,-60.9%
10,Cc1c(NC(=O)COc2c(F)c(F)c(F)c(F)c2F)c(=O)n(-c2ccccc2)n1C,0.328%
11,CC(=O)NCC1CCCN(Cc2cn(-c3ccccc3)nc2-c2ccc3c(c2)OCO3)C1 (centres unmarked),-45.9%
12,O=CN1CCN(C(=O)Cc2ccc([N+](=O)[O-])cc2)CC1,-25.6%
13,CCc1ccc(-n2c(SCc3cc(=O)n4cc(Br)ccc4n3)nc3[nH]ncc3c2=O)cc1,-51%
14,Cn1c(=O)[nH]c(=O)c2c1nc(SCCN1CCCCC1)n2CCCc1ccccc1,-69%
15,COc1cccc(C2=CC(c3ccc(C)cc3)n3ncnc3N2)c1 (centres unmarked),-52.4%
16,COc1ccc2c(c1)c(=O)c(C(=O)c1ccccc1)cn2Cc1ccc(C)cc1,-75%
17,CCN1CCN(C(=O)c2c(-c3c(Cl)cccc3Cl)noc2C)CC1,20.9%
18,CC(C)OCCCNC(=O)c1cn(C)c2ccc(S(=O)(=O)N(C)C3CCCCC3)cc2c1=O,-22%
19,Cc1cc(Br)ccc1NC(=O)CN(C)C(=O)CCSc1ccc(F)cc1,0.468%
20,N#Cc1c(-c2ccc(Cl)cc2)ccnc1N1CCOCC1,3.33%

row,SMILES,"hERG current change (%, negative = inhibition) at 10uM"
1,O=C(NCCCN1CCCCCC1)C1CC(=O)N(C2CCCC2)C1 (centres unmarked),5.99%
2,N#Cc1ccccc1NC(=O)CSc1ccc([N+](=O)[O-])cn1,13.1%
3,CN(Cc1ccccc1)S(=O)(=O)c1ccc(OCC(=O)Nc2cccc([N+](=O)[O-])c2)cc1,-9.01%
4,O=C1CC(N2CCC(c3nc4ccccc4o3)CC2)C(=O)N1c1ccc(Cl)c(C(F)(F)F)c1 (centres unmarked),6.87%
5,Cc1ccc(N2CC(C(=O)OCc3ccccc3)CC2=O)cc1 (centres unmarked),-15.6%
6,CCOc1ccccc1-c1nc(CN2CCC(C(=O)N3CCOCC3)CC2)c(C)o1,-5.13%
7,CCc1ccc2[nH]c(=O)c(C(c3nnnn3Cc3ccc(OC)cc3)N3CCOCC3)cc2c1 (centres unmarked),-19.1%
8,Cc1nccn1CC(=O)N/N=C/c1cc(Br)cs1,6.58%
9,NS(=O)(=O)c1ccc(NC(=O)CN2CCCc3ccccc32)cc1,-5.73%
10,CC1CCN(CCn2c(=S)[nH]c3ccccc3c2=O)CC1,-32.6%
11,O=C(C(=O)N1CCOCC1)c1c[nH]c2ccccc12,18.3%
12,COC(=O)c1cn(-c2ccccc2)nc1-c1cccnc1,-28.5%
13,COc1ccc(OCCCNCCc2ccccc2)cc1.O=C(O)C(=O)O,-57%
14,CCN=C(Nc1ccc(Cl)cc1)c1cccnc1,-2.16%
15,Cc1ccc(C)c(/C=C/C(=O)c2ccccc(=O)c2O)c1,-50.7%
16,COC(=O)[C@H](Cc1ccccc1)NC(=O)N1CCCCCC1,13.5%
17,Cc1cc(C(=O)NCc2ccc3c(c2)OCO3)n(-c2ccccc2)n1,-14.8%
18,CCOC(=O)c1cnc2c(CC)cccc2c1NCCN1CCOCC1,-44.4%
19,CCOC(=O)N1CCN(C(=O)c2oc(=O)c3ccccc3c2-c2ccc(C)cc2)CC1,-31.4%
20,O=C(c1ccc(COc2ccc(F)cc2)o1)n1cccn1,4.97%

row,SMILES,"hERG current change (%, negative = inhibition) at 10uM"
1,CCN1C(=O)N[C@H](c2ccccc2)C(C(C)=O)=C1C,8.38%
2,CN(C(=O)Cn1c(=O)oc2ccccc21)C1CCCCC1,-1.73%
3,Cc1ccc(OCC(=O)N2CCCC(N3CCN(c4ccc(F)cc4)CC3)C2)cc1 (centres unmarked),-101%
4,Cc1sc2ncnc(OCC(=O)N3CCN(C(=O)c4ccco4)CC3)c2c1C,-30.8%
5,O=C(Nc1ncc(Cc2ccccc2)s1)C1COc2ccccc2O1 (centres unmarked),-0.581%
6,CC1(C)Cc2cccc(OCC(=O)N3CCN(c4ccccc4)CC3)c2O1,-45.6%
7,Cc1ncc(CN2CCCC(C(=O)c3cccc(Cl)c3)C2)s1 (centres unmarked),-13.6%
8,N#Cc1ccc(NC(=O)CN2CCCCCC2)cc1Cl,-21.3%
9,O=C(COc1ccc([N+](=O)[O-])cc1)Nc1ccc(N2CCN(C(=O)c3ccco3)CC2)cc1,6.27%
10,COc1cc2c(cc1OC)C(C(=O)N1CCN(c3ccccn3)CC1)C(c1cccs1)N(C)C2=O (centres unmarked),-38%
11,O=C(Nc1ccc2c(c1)OCO2)N1CCN(c2ccc(F)cc2)CC1,-28%
12,COc1ccc(-n2c(SCc3nnc(-c4ccccc4)o3)nnc2-c2ccccc2)cc1,-29.5%
13,CCOC(=O)CSc1nc2ccccc2c(=O)n1Cc1ccco1,-18.1%
14,Cc1ccc(C(O)c2ccc(-n3ccnc3)cc2)cc1 (centres unmarked),-1.74%
15,OCCC1CN(Cc2ccon2)CCN1Cc1ccc(F)c(F)c1 (centres unmarked),-13.9%
16,CN(C)C(=O)c1ccc(NC(=O)c2cccc(S(=O)(=O)N3CCCc4ccccc43)c2)cc1,-8.06%
17,COc1cc(SC)ccc1C(=O)N1CCN(c2ccccc2F)CC1,-33.8%
18,COc1ccc(O[C@H]2C=C[C@@H](c3ccccc3)O[C@@H]2CO/N=C(\C)CCN2CCc3nc(-c4ccccc4)c(-c4ccccc4)cc3C2)cc1,6.94%
19,O=C(O)COc1nsnc1N1CCOCC1,10.4%
